Results on 40 compounds are retold here after PubChem BioAssay.

Structures are written as SMILES. Values without a mark were called inactive. The source made the active and inactive calls. Unless noted, no stated cut-off is given here; in the data, active means inhibition above about 42%; inactive means the rest.

Chain of Steroidogenic factor 1 (Homo sapiens) (Q13285 whole entry, looked up): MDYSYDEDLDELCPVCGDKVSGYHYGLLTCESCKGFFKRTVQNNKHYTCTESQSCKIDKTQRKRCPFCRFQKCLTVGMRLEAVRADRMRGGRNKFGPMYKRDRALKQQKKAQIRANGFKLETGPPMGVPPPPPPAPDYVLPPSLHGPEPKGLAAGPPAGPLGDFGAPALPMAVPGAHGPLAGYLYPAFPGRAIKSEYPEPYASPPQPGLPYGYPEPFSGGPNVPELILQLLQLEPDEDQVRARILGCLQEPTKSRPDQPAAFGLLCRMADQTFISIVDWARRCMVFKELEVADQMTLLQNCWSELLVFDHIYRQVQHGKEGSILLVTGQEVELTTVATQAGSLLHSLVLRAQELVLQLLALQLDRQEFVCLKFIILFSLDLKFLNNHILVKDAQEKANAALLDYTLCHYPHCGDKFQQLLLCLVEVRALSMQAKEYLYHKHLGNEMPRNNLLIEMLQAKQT

One test deals with Nuclear receptor subfamily 5 group A member 2 (Homo sapiens) (UniProt O00482). Nature of the test: LRH-1 (NR5A2) inverse agonists, retest, confirmation, cell-based, luminescence (AID 651613).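 Further: HEK293T cells co-transfected with LRH-1 and StAR promoter luciferase reporter; 0% = vehicle wells and 100% = parental cells lacking receptor.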 As to conditions: cell-based LRH-1 luciferase reporter, inverse agonism; at 3.6 µM; active compounds read high. A general note: Reporter assays use an easily measured gene product as a stand-in for the process of interest.
Chain of Nuclear receptor subfamily 5 group A member 2 (Homo sapiens) (O00482 whole entry, looked up): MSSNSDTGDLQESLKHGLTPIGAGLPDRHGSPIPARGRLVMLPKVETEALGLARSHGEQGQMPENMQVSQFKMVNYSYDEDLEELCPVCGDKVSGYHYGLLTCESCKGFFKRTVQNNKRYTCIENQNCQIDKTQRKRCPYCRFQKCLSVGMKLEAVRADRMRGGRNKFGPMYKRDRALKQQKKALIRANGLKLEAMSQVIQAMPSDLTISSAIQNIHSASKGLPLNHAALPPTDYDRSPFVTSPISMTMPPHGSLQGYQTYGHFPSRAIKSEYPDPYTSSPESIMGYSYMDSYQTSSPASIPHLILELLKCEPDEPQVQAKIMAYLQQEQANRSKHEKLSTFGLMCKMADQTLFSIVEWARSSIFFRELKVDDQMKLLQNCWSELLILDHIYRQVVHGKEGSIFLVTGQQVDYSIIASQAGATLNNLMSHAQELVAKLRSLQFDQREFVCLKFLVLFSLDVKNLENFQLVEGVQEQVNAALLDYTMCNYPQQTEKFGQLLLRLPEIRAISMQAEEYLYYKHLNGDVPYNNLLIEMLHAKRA
`COc1ccc(-n2c(SCC(=O)NCc3ccco3)nc3sc4c(c3c2=O)CCN(C)C4)cc1`: the inhibition (commonly the change of the read-out against control, counted positive when it falls) was -2.89%.
Regarding `Cc1nn(Cc2ccc(Cl)cc2)c(C)c1NC(=O)c1noc2c1CCCCC2`, the inhibition was 46.8% (active).
Still for that read-out and setting: the same measure for `O=C(CSc1n[nH]c(-c2ccccc2)n1)Nc1ccc(F)cc1F`: 58.4% (active).
With `CCOc1ccc(CCNC(=O)COC(=O)CCC(=O)c2cccs2)cc1OCC`, the inhibition was 45.3% (active).
Same read-out and setting: with `O=C(COC(=O)c1ccc(S(=O)(=O)N2CCCC2)cc1)Nc1ccc(N2CCOCC2)cc1` the figure was 48.5% (active); with `COc1cc(/C=C2/SC(=Nc3ccc(O)cc3)NC2=O)ccc1O`, 48.5% (active); with `COc1ccc(CCNC(=O)COC(=O)C23CC4CC(CC(C4)C2)C3)cc1`, 57% (active).
Still for that read-out and setting: the same measure for `Cc1cc(-c2nn3c(-c4ccccc4)nnc3s2)c2ccccc2n1`: 38.6%; for `NC(=S)N/N=C/c1ccc(-n2nncc2-c2ccc(Cl)cc2)cc1`: 51.6% (active).
`COC(=O)c1ccc([C@H](NC(=O)c2ccco2)[C@]2(C)C[C@H]2C2CCCCC2)cc1`: the inhibition was 30.3%.
Still for that read-out and setting: the same measure for `O=C(CN(Cc1ccccc1)C(=O)CCl)c1cccc(Br)c1`: 55.7% (active).
On the same count and under the same terms, with `CCC(=O)N1CCN(c2ccc(NC(=O)c3ccc([N+](=O)[O-])o3)cc2)CC1` the figure was 78% (active); with `CN(CCc1ccccc1)C(=O)c1ccc(NC(=O)Cc2ccc(NC(=O)C3CCCN(C(=O)CCc4ccccc4)C3)cc2)cc1` (stereo not given), 62.4% (active); with `O=C(NCc1ccco1)c1ccc([N+](=O)[O-])o1`, 60.5% (active).
As to `CCOC(=O)c1c2c(n(Cc3ccccc3)c1C)C(=O)C(=O)c1ccccc1-2`, the inhibition is 60.6% (active).
In the case of `COC(=O)CNc1nc(-c2cccnc2)nc2ccccc12`, the inhibition was 44.6% (active).
Regarding `COc1ccc(NC(=O)CSc2sc3c(O)cc(=O)[nH]c3c2C#N)c(OC)c1`, the inhibition is 48.8% (active).
For `COc1ccc(O)c(/C=N/Nc2nc(Nc3ccccc3)nc(-n3nc(C)cc3C)n2)c1`, the inhibition was -28.7%.
As for `CC(=O)Nc1ccc(NC(=O)CSc2nnc(-c3cc4ccccc4o3)n2C)cc1`, the inhibition was 42.7% (active).
Still for that read-out and setting: with `Cc1cc(OCC(=O)Nc2nccs2)c2c(C)cc(=O)oc2c1` the figure was 66.6% (active).
As to `O=C(NCc1cccc(C(F)(F)F)c1)c1cc(-c2ccccc2)nn1CC1CC(c2cccnc2)=NO1` (stereo not given), the inhibition is 36.4%.
With `O=C(CSc1nnc(CNC(=O)c2ccccc2F)o1)Nc1ccc2c(c1)OCCO2`, the inhibition is 56.9% (active).
With `CN(CC(=O)Nc1ccc(N2CCOCC2)cc1)CC(=O)Nc1ccc(N2CCOCC2)cc1`, the inhibition was 52.1% (active).
On the same count and under the same terms, the same measure for `C#Cc1cccc(Nc2nc(NC(C)C)nc3ccsc23)c1`: 63.6% (active); for `C=CCn1c(SCC(=O)Nc2ccccc2C)nc(O)cc1=O`: 57.8% (active).
Still for that read-out and setting: with `Cc1cc(N2CCN(c3nc4ccccc4s3)CC2)n2ncnc2n1` the figure was 52.4% (active); with `CC1(C)CC(=O)C=C(c2ccc3ncccc3c2)C1`, 52.2% (active).
For `CCOc1ccc(CCNC(=O)COC(=O)CSc2ccccc2C)cc1OCC`, the inhibition is 49% (active).
`O=C(CSc1ccccn1)Nc1nonc1[N+](=O)[O-]`: the inhibition was 16.9%.
On the same count and under the same terms, with `Cc1ccc(/C=C2\SC(=S)N(c3c(C)n(C)n(-c4ccccc4)c3=O)C2=O)cc1` the figure was 55.7% (active).
As for `CC(=O)Nc1cc(-c2ccc(S(C)(=O)=O)cc2)cn2c(-c3ccc(F)cc3)cnc12`, the inhibition is 53.4% (active).
The same measure, in the same setting: with `O=C1CCN(CCCN2CCC(=O)N(Cc3ccccc3)C2=S)C(=S)N1Cc1ccccc1` the figure was 27.2%.
Still for that read-out and setting: with `Cc1ccc(S(=O)(=O)N2CC(O)CC2C(=O)OCC(=O)Nc2ccc([N+](=O)[O-])cc2C(F)(F)F)cc1C` (stereo not given) the figure was 60.5% (active).
In the case of `CC1CCCC(C)N1C(=O)COC(=O)Cc1ccc(Cl)cc1` (stereo not given), the inhibition was 51.2% (active).
Same read-out and setting: the same measure for `Cc1cccc(OCC(=O)Nc2ccncc2)c1C`: 60% (active); for `O=C(CSc1nnc(Cc2cccs2)n1-c1ccccc1)Nc1ccc2c(c1)OCCO2`: 34.8%; for `CCOCC(=O)Nc1cccc(C(=O)OCC)c1`: 36.9%.
Still for that read-out and setting: the same measure for `COc1ccc(Oc2ccc(NC(=O)c3ccccc3C)cc2)cc1`: 38.8%; for `ClCc1ncc(-c2ccc(Cl)cc2)o1`: 70% (active); for `CCC(=O)N1CCN(c2ccc(Cl)cc2NC(=O)c2ccc([N+](=O)[O-])o2)CC1`: 64.7% (active).

A further test addresses Steroidogenic factor 1 (Homo sapiens) (UniProt Q13285). Nature of the test: SF1 (NR5A1) inverse agonists, counter-screen for LRH-1 inverse agonist project, cell-based, luminescence, high throughput (AID 651614; in the data active means inhibition above about 44%;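 further: cells cotransfected with StAR promoter reporter and SF1 expression vector; 0% = vehicle on cells with receptor and 100% = vehicle on cells lacking receptor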). As to conditions: cell-based SF1 luciferase reporter, at 3.6 µM, active compounds read high.
Turning to `COc1ccc(-n2c(SCC(=O)NCc3ccco3)nc3sc4c(c3c2=O)CCN(C)C4)cc1`, the inhibition is 11%.
On the same count and under the same terms, the same measure for `Cc1nn(Cc2ccc(Cl)cc2)c(C)c1NC(=O)c1noc2c1CCCCC2`: 54.7% (active).
As for `O=C(CSc1n[nH]c(-c2ccccc2)n1)Nc1ccc(F)cc1F`, the inhibition is 50.4% (active).
On the same count and under the same terms, the same measure for `CCOc1ccc(CCNC(=O)COC(=O)CCC(=O)c2cccs2)cc1OCC`: 51% (active); for `O=C(COC(=O)c1ccc(S(=O)(=O)N2CCCC2)cc1)Nc1ccc(N2CCOCC2)cc1`: 57.4% (active); for `COc1cc(/C=C2/SC(=Nc3ccc(O)cc3)NC2=O)ccc1O`: 43.5% (active).
Still for that read-out and setting: the same measure for `COc1ccc(CCNC(=O)COC(=O)C23CC4CC(CC(C4)C2)C3)cc1`: 48.7% (active); for `Cc1cc(-c2nn3c(-c4ccccc4)nnc3s2)c2ccccc2n1`: 22.6%; for `NC(=S)N/N=C/c1ccc(-n2nncc2-c2ccc(Cl)cc2)cc1`: 56.4% (active).
In the case of `COC(=O)c1ccc([C@H](NC(=O)c2ccco2)[C@]2(C)C[C@H]2C2CCCCC2)cc1`, the inhibition was 21.1%.
The same measure, in the same setting: the same measure for `O=C(CN(Cc1ccccc1)C(=O)CCl)c1cccc(Br)c1`: 51.8% (active).
`CCC(=O)N1CCN(c2ccc(NC(=O)c3ccc([N+](=O)[O-])o3)cc2)CC1`: the inhibition is 68.4% (active).
Still for that read-out and setting: with `CN(CCc1ccccc1)C(=O)c1ccc(NC(=O)Cc2ccc(NC(=O)C3CCCN(C(=O)CCc4ccccc4)C3)cc2)cc1` (stereo not given) the figure was 64.5% (active); with `O=C(NCc1ccco1)c1ccc([N+](=O)[O-])o1`, 59.6% (active).
For the compound `CCOC(=O)c1c2c(n(Cc3ccccc3)c1C)C(=O)C(=O)c1ccccc1-2`, the inhibition was 71.6% (active).
For `COC(=O)CNc1nc(-c2cccnc2)nc2ccccc12`, the inhibition is 42.2%.
`COc1ccc(NC(=O)CSc2sc3c(O)cc(=O)[nH]c3c2C#N)c(OC)c1`: the inhibition is 47.3% (active).
For the compound `COc1ccc(O)c(/C=N/Nc2nc(Nc3ccccc3)nc(-n3nc(C)cc3C)n2)c1`, the inhibition was -41.8%.
As to `CC(=O)Nc1ccc(NC(=O)CSc2nnc(-c3cc4ccccc4o3)n2C)cc1`, the inhibition is 43.9% (active).
In the case of `Cc1cc(OCC(=O)Nc2nccs2)c2c(C)cc(=O)oc2c1`, the inhibition was 55.3% (active).
Still for that read-out and setting: the same measure for `O=C(NCc1cccc(C(F)(F)F)c1)c1cc(-c2ccccc2)nn1CC1CC(c2cccnc2)=NO1` (stereo not given): 32.1%; for `O=C(CSc1nnc(CNC(=O)c2ccccc2F)o1)Nc1ccc2c(c1)OCCO2`: 51.6% (active).
Still for that read-out and setting: the same measure for `CN(CC(=O)Nc1ccc(N2CCOCC2)cc1)CC(=O)Nc1ccc(N2CCOCC2)cc1`: 54.2% (active).
For the compound `C#Cc1cccc(Nc2nc(NC(C)C)nc3ccsc23)c1`, the inhibition is 60.9% (active).
Turning to `C=CCn1c(SCC(=O)Nc2ccccc2C)nc(O)cc1=O`, the inhibition was 52.2% (active).
The same measure, in the same setting: with `Cc1cc(N2CCN(c3nc4ccccc4s3)CC2)n2ncnc2n1` the figure was 54.6% (active); with `CC1(C)CC(=O)C=C(c2ccc3ncccc3c2)C1`, 52.9% (active); with `CCOc1ccc(CCNC(=O)COC(=O)CSc2ccccc2C)cc1OCC`, 41%.
The same measure, in the same setting: the same measure for `O=C(CSc1ccccn1)Nc1nonc1[N+](=O)[O-]`: 26.5%; for `Cc1ccc(/C=C2\SC(=S)N(c3c(C)n(C)n(-c4ccccc4)c3=O)C2=O)cc1`: 45.5% (active); for `CC(=O)Nc1cc(-c2ccc(S(C)(=O)=O)cc2)cn2c(-c3ccc(F)cc3)cnc12`: 33.3%.
Still for that read-out and setting: with `O=C1CCN(CCCN2CCC(=O)N(Cc3ccccc3)C2=S)C(=S)N1Cc1ccccc1` the figure was 28.5%; with `Cc1ccc(S(=O)(=O)N2CC(O)CC2C(=O)OCC(=O)Nc2ccc([N+](=O)[O-])cc2C(F)(F)F)cc1C` (stereo not given), 56% (active); with `CC1CCCC(C)N1C(=O)COC(=O)Cc1ccc(Cl)cc1` (stereo not given), 41.8%.
As to `Cc1cccc(OCC(=O)Nc2ccncc2)c1C`, the inhibition is 61.9% (active).
Turning to `O=C(CSc1nnc(Cc2cccs2)n1-c1ccccc1)Nc1ccc2c(c1)OCCO2`, the inhibition is 31.1%.
Still for that read-out and setting: with `CCOCC(=O)Nc1cccc(C(=O)OCC)c1` the figure was 28.2%.
In the case of `COc1ccc(Oc2ccc(NC(=O)c3ccccc3C)cc2)cc1`, the inhibition was 40.1%.
Take `ClCc1ncc(-c2ccc(Cl)cc2)o1`: the inhibition is 62.7% (active).
Turning to `CCC(=O)N1CCN(c2ccc(Cl)cc2NC(=O)c2ccc([N+](=O)[O-])o2)CC1`, the inhibition was 61.9% (active).
